“And” between values parts separate entries of the source, which are not always exact repeats. Identical values can stand only once. Records with an inconclusive call do not appear. Where a call stands in place of a potency, no number is given. The source holds several records for some structures; these can differ, active in one and inactive in another. The source made the active and inactive calls. The call rests on the fitted dose curve; in most records, active means well fitted activation curve with a large enough effect in the repeat runs; inconclusive means weak or mixed curves; inactive means flat fitted curve, though single readings scatter.
Potency means the concentration at half of the fitted maximal effect.

A short description of this assay: A CellTox Green Cytotoxicity Assay to monitor cytotoxicity in HepG2 cells - 8 hour (AID 1224890). Further: nearly all actives have a fitted effect of over 45% in size. The conditions noted are these: CellTox Green fluorescence; series mostly up to 76.8 µM; cytotoxicity increase: at the top concentration. An excerpt:
National Center for Advancing Translational Sciences [NCATS]
NIH Chemical Genomics Center [NCGC]
U.S. Environmental Protection Agency [EPA]
National Institutes of Environmental Health Sciences [NIEHS]
National Toxicology Program [NTP]
Cell-based models are critical for drug discovery. Determining the natural cytotoxic effects resulting from test compounds is an essential research activity. A CellTox Green Cytotoxicity Assay to monitor cytotoxicity in real time of continues cell culture during 40 hours of the compound treatment was used to screen Tox21 10K library compounds in HepG2 cells. CellTox Green Cytotoxicity Assay is a nonlytic, homogeneous, biofluorescent method to measure cytotoxicity in cell culture after experimental manipulation. The assay system uses a proprietary asymmetric cyanine dye that is excluded from viable cells but preferentially stains the dead cell's DNA. […] Viable cells produce no appreciable increases in fluorescence. Therefore, the fluorescence signal produced by the binding interaction with dead cell DNA is proportional to cytotoxicity.
The mixture of HepG2 cell suspension and reagents were dispensed at 600cells/6 ul/well in 1536-well tissue culture treated black solid bottom plates using a Multidrop dispenser. After the assay plates were incubated at a 37 C/5% CO2 incubator for 5 hours, 23 nL of compounds dissolved in DMSO, positive and negative controls was transferred to the assay plate by a pintool work station. The plates were incubated at 37 C for 40 hours. The fluorescence intensity were measured at 0h, 8h, 16h, 24h, 32h and 40h time points using ViewLux plate reader during compound treatment.
With `COP(=S)(OC)Oc1ccc(Sc2ccc(OP(=S)(OC)OC)cc2)cc1`, the Potency entry is “inactive”.

On to `Cc1ccc(N=CN(C)C=Nc2ccc(C)cc2C)c(C)c1`, for which the Potency entry was “inactive”.

For `CC(O)CN(CC(C)O)CC(C)O` (stereo not given), the Potency entry was “inactive”.

Take `N#Cc1cccnc1`: the Potency entry is “inactive”.

Regarding `NN=C(N)N`, the Potency result is “inactive”.

Take `Clc1ccccc1-c1nnc(-c2ccccc2Cl)nn1`: the Potency result was “inactive”.

As to `CC1(C)Cc2cccc(O)c2O1`, the Potency entry was “inactive”.

In the case of `Clc1cccc(Cl)c1`, the Potency result was “inactive”.

On to `CNC(=S)S`, for which the Potency entry is “inactive”.

For the compound `Cn1c(-c2ccccc2)cc(-c2ccccc2)[n+]1C`, the Potency entry is “inactive”.

For `COC(=O)Nc1nc2ccccc2[nH]1`, the Potency result is “inactive”.

`C[N+](C)(C)CC(=O)[O-]`: the Potency entry was “inactive”.

Turning to `COc1ccc(CO)cc1`, the Potency entry is “inactive”.

Regarding `CCN(CC)C(=O)C(C)Oc1cccc2ccccc12` (stereo not given), the Potency entry is “inactive”.

In the case of `CC(C)=CC1C(C(=O)OCc2cccc(Oc3ccccc3)c2)C1(C)C` (stereo not given), the Potency result is “inactive”.

As to `CNC(=O)Oc1cccc2c1OC(C)(C)C2`, the Potency entry is “inactive”.

In the case of `CC1(C)C(C(=O)OC(C#N)c2cccc(Oc3ccccc3)c2)C1(C)C` (stereo not given), the Potency result is “inactive”.

As for `CCCCCCCCCC(CC)c1ccc(S(=O)(=O)O)cc1` (stereo not given), the Potency entry was “inactive and 34.7 µM (active)”.

Regarding `Clc1cccc(C(Cl)(Cl)Cl)n1`, the “cytotoxicity increase” value was 15.2% (inactive).

In the case of `CC(C)COC(=O)c1ccccc1C(=O)OCC(C)C`, the Potency entry was “inactive”.

Turning to `C=CC(Cl)CCl` (stereo not given), the Potency entry was “inactive”.

`CC(C)(O)C(=O)Nc1ccc([N+](=O)[O-])c(C(F)(F)F)c1`: the Potency entry was “inactive”.

Turning to `CS(=O)(=O)NC(=O)c1cc(Oc2ccc(C(F)(F)F)cc2Cl)ccc1[N+](=O)[O-]`, the Potency result was “inactive”.

On to `N#Cc1nn(-c2c(Cl)cc(C(F)(F)F)cc2Cl)c(N)c1S(=O)C(F)(F)F` (stereo not given), for which the Potency entry is “inactive”.

For the compound `Cl`, the Potency entry is “inactive”.

As for `CCOP(=S)(OCC)OP(=S)(OCC)OCC`, the Potency result is “inactive”.

Regarding `CC(C)(O)C#N`, the Potency result was “inactive”.

Consider `CCOC(=O)c1ccccc1N`, for which the Potency result is “inactive and 49 µM (active)”.

On to `C[N+](C)(C)CC(=O)O`, for which the Potency result is “inactive”.

Take `CC(C)CON=O`: the Potency result is “inactive”.

With `CCNCC`, the Potency result is “inactive”.

Consider `COP(=S)(OC)SCn1nnc2ccccc2c1=O`, for which the Potency result is “inactive”.

Consider `CC1=C(C(=O)Nc2ccccc2)SCCO1`, for which the Potency result is “inactive”.

Take `CCOP(=S)(OCC)SCn1c(=O)oc2cc(Cl)ccc21`: the Potency entry is “inactive”.

`CCCCOCCOC(C)=O`: the Potency entry is “inactive”.

On to `CSc1nc(NC(C)C)nc(NC(C)C)n1`, for which the Potency entry is “inactive”.

For the compound `CC(C)(c1ccc(OCC2CO2)cc1)c1ccc(OCC2CO2)cc1` (stereo not given), the Potency result was “inactive”.

Turning to `CCC[CH2][Sn]([Cl])([Cl])[CH2]CCC`, the Potency was 14 µM (active) and 13.8 µM (active).

As for `O=P(OCCCl)(OCCCl)OCCCl`, the Potency entry is “inactive”.

Consider `ClCC(Cl)CCl`, for which the Potency result is “inactive”.

These data come from PubChem BioAssay (Tox21).
